According to PubChem BioAssay AID504415 (Broad Institute, 2011):
Results with a measured potency or affinity are listed apart. Inconclusive results are not listed. Calls of active or inactive are those of the source.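 Rule for the calls: active = compound lowering the signal whose fitted half-maximal concentration is at most ten times its top tested dose; inconclusive = flat curve with 30 to 70% loss, or poor fit; inactive = the rest.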

Test: Mcl1-dependent cancer cell viability – HMC-1-8 cells, luminescence, dry powder, selectivity assay for A1 inhibitor project, dose response (AID 504415)

With `Cc1ccc(Nc2c([N+](=O)[O-])c(=O)n(C)c3ccccc23)cc1` as the molecule, how does the outcome read?
The outcome was “inactive”.

Which outcome does the source give for `Cn1c(=O)c([N+](=O)[O-])c(Oc2ccccc2)c2ccccc21` here?
The outcome was “inactive”.

For `O=c1oc2ccccc2c(Cl)c1[N+](=O)[O-]`, which outcome is on record?
The outcome was “inactive”.

With `CCOC(=O)N1CCN(c2c([N+](=O)[O-])c(=O)n(C)c3ccccc23)CC1` as the molecule, how does the outcome read?
The outcome was “inactive”.

For `Cc1ccc(Nc2c([N+](=O)[O-])c(=O)oc3ccccc23)cc1`, which outcome is on record?
The outcome was “inactive”.
